# Results from the supplement of paper PMC6555819.
# Legend:
# Experiment in all cases: PBM binding z-score (relative to random genomic background probes); higher = stronger binding; sequences stand for … in GC…GCGATTGACAGCGTAGAATGAAGG
# [1] = system: FXR:RXRa (NR concentration 270 nM, RXRa partner concentration 90 nM)
# Summary of the method: (§1)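 Custom Agilent 4×180K protein-binding microarrays carried double-stranded probes, each with a 34-nt variable region. These regions held direct-repeat seeds, single-nucleotide variants, half-site ablations and random human genomic background sequences. Ligand-free nuclear receptor dimers were incubated on the arrays for 1 h, antibodies against each partner (one per run) detected binding, and scanned fluorescence was regression-normalized. Binding z-scores take the random background probes as reference.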
# [2] = system: LXRa:RXRa (NR concentration 270 nM, RXRa partner concentration 90 nM)
# Summary of the method: as §1
# [3] = system: LXRa homodimer (NR concentration 270 nM)
# Summary of the method: as §1
# [4] = system: LXRb:RXRa (NR concentration 270 nM, RXRa partner concentration 90 nM)
# Summary of the method: as §1
# [5] = system: LXRb homodimer (NR concentration 270 nM)
# Summary of the method: as §1
# [6] = system: PPARa:RXRa (NR concentration 270 nM, RXRa partner concentration 90 nM)
# Summary of the method: as §1
# [7] = system: PPARg:RXRa (NR concentration 180 nM, RXRa partner concentration 90 nM)
# Summary of the method: as §1
# [8] = system: PPARg:RXRa 270nM:90nM, anti-RXR (NR concentration 270 nM, RXRa partner concentration 90 nM)
# Summary of the method: as §1
# [9] = system: PPARg:RXRa 30nM:10nM, anti-RXR (NR concentration 30 nM, RXRa partner concentration 10 nM)
# Summary of the method: as §1
# [10] = system: PPARg:RXRa 90nM:30nM, anti-RXR (NR concentration 90 nM, RXRa partner concentration 30 nM)
# Summary of the method: as §1
# [11] = system: PPARg:RXRa DBDmut IVT, anti-RXR (DBD mutation: RXRa K156A/R161A, NR concentration 270 nM, RXRa partner concentration 90 nM)
# Summary of the method: as §1
# [12] = system: PPARg:RXRa IVT, anti-PPARg (NR concentration 270 nM, RXRa partner concentration 90 nM)
# Summary of the method: as §1
# [13] = system: PPARg DBDmut:RXRa IVT, anti-PPARg (DBD mutation: PPARg1 K132A/R137A, NR concentration 270 nM, RXRa partner concentration 90 nM)
# Summary of the method: as §1
# [14] = system: PPARg DBDmut IVT, anti-PPARg (DBD mutation: PPARg1 K132A/R137A, NR concentration 270 nM)
# Summary of the method: as §1
# [15] = system: PPARg homodimer (NR concentration 180 nM)
# Summary of the method: as §1
# [16] = system: PXR:RXRa (NR concentration 270 nM, RXRa partner concentration 90 nM)
# Summary of the method: as §1
# [17] = system: PXR homodimer (NR concentration 270 nM)
# Summary of the method: as §1
# [18] = system: RARa:RXR (NR concentration 270 nM, RXRa partner concentration 90 nM)
# Summary of the method: as §1
# [19] = system: RARa homodimer (NR concentration 270 nM)
# Summary of the method: as §1
# [20] = system: RARb:RXRa (NR concentration 270 nM, RXRa partner concentration 90 nM)
# Summary of the method: as §1
Sequence,PBM binding z-score [1],PBM binding z-score [2],PBM binding z-score [3],PBM binding z-score [4],PBM binding z-score [5],PBM binding z-score [6],PBM binding z-score [7],PBM binding z-score [8],PBM binding z-score [9],PBM binding z-score [10],PBM binding z-score [11],PBM binding z-score [12],PBM binding z-score [13],PBM binding z-score [14],PBM binding z-score [15],PBM binding z-score [16],PBM binding z-score [17],PBM binding z-score [18],PBM binding z-score [19],PBM binding z-score [20]
TAGCCTAGGTCATTCAGGGGCCCGTATAGAAAGC,4.76,3.93,0.791,2.54,0.963,3.52,1.99,2.34,0.359,1.44,1.73,2.64,0.467,0.786,1.25,2.01,-0.334,2.84,-0.527,3.47
ACTATTAGTTGAGACGAGGGCAATCGATAGGTTG,0.46,0.333,-0.168,0.136,-0.0649,0.253,0.627,0.107,0.45,0.23,0.458,0.2,0.805,0.52,0.357,1.46,0.418,1.25,0.603,0.918
CAGCCTAGGTCAGGGCTAGTATAGGAGGAACGTT,1.42,0.697,-0.359,0.186,-1.36,1.99,0.77,0.899,-0.0707,0.264,1.32,1.55,-1.23,-0.952,0.47,0.176,-0.363,1.08,-0.159,3.41
CTACCAGGGTGAACAAGGTCGTTGATTACTATTC,0.789,1.46,0.0612,1.76,-0.454,2.41,0.951,1.28,0.0757,0.507,1.3,1.86,0.284,-0.282,1.61,3.12,0.95,2.67,-0.135,1.42
CGTCCAAGGTCATAGGAGGTCAGTCAAGACAGAT,7.64,7.59,5.22,6.59,0.88,5.87,5.47,5.75,2.45,4.47,3.31,4.37,0.231,0.0229,4.04,6.74,4.16,5.99,1.15,5.37
TTACCAAGGTGAGCTGAGGTCGGTGATCCAACTC,0.603,0.222,-0.197,0.0956,-1.13,1.07,0.209,0.517,-0.0845,0.37,0.759,1.6,-0.343,-0.369,-0.703,2.47,-0.308,1.19,-0.395,1.52
CCTACTGGGACATTCAGAGGTCATTGATCATATG,3.08,4.71,7.13,4.05,1.06,3.74,2.3,3.13,0.845,2.31,4.26,3.96,0.709,0.697,3.07,5.15,3.43,4.96,1.35,3.11
GGAACGAGGGCATTCGAGTTGATAGCTTGGCGAT,1.76,1.65,-0.471,0.207,-0.992,1.36,0.667,0.802,-0.342,0.275,3.44,2.2,-0.209,-0.379,-0.157,3.79,1.99,0.494,-1,1.87
TCTGCTAGGTCCGTTGGTCAGCTAACGAGCTGCC,-0.505,-0.6,-1.09,-0.828,-0.736,-0.336,-1.2,-0.0919,0.802,0.586,0.439,-0.053,-0.86,0.217,-1.34,-0.511,-1.26,-0.446,-1.4,-0.0528
AGTCAAAGTTCAGGACGAGGTAACATAAAGCACG,4.23,4.01,1.38,2.25,0.512,3.45,4.84,4.91,2.27,4.16,-0.187,1.85,1.18,0.12,2.12,3.37,1.47,3.33,0.906,4.15
CCTAGCAGGCCAATCTGGGTCACGCAAGGCTTGA,1.04,1.43,-0.342,0.849,-1.08,3.34,3.18,3.08,0.775,2.35,4.65,5.54,0.23,-0.484,0.454,1.48,-0.572,2.17,-0.583,1.92
CAGACTAGGTCACGAAAGGTCAAAGTCGAATGAC,7.54,8.31,7.86,7.34,2.45,6.6,9.66,7.89,5.88,7.73,7.63,8.03,2.48,2.21,6.4,6.89,2.84,7.62,4.19,5.6
GCTTACCGGTCAAAGGTTATAGCATGAATAGAAT,4.43,4.56,1.49,3.6,0.218,5.47,8.77,7.56,6.87,8.38,1.07,3.62,1.01,0.383,1.71,3.63,0.0899,5.64,0.15,3.59
GCTTGGAGGACAAGGTCAGAGCTTTGTCCGTAGA,1.44,1.7,-0.316,1.03,-0.782,2.48,0.977,1.88,0.0499,1.35,1.24,1.71,-1.32,-1.05,0.764,1.76,-0.385,2.05,-0.509,3.48
CATTACGGGTCACTGACAGGTTATAGCATTTGGA,5.82,5.1,1.52,4.09,0.756,5.54,5.78,5.45,2.2,4.33,4.59,5.02,2.13,1.77,2.69,3.95,0.249,4.95,1.33,4.05
CCGAGTAGGTTAAGGGGCATTCAGGCAACGGTGA,0.765,0.894,-0.155,1.02,-0.297,3.51,6.06,6.42,4.16,6.65,3.63,4.08,-0.405,-0.995,0.976,0.49,0.0402,1.39,0.293,1.51
CCTAGCAGGCCAATCCGGGTCACTCAAGGCTTGA,2.13,1.84,-0.396,1.47,-0.923,2.78,0.787,1.02,-0.565,0.469,2.27,2.8,-1.26,-0.765,0.726,2.79,-0.246,2.23,-0.442,1.63
CCTTACGGGTCAATGACAGGTTATAGCATTTGGA,6.33,4.45,1.11,3.68,0.333,5.07,3.44,3.62,1.13,2.5,2.52,2.91,0.126,0.222,4.22,3.44,0.512,4.2,0.757,3.97
CAAACTAGGTCAAAGGTCAATGTCGAGCCAACCA,8.32,7.09,4.92,6.96,2.33,7.33,14,11.7,13.6,14.2,8.75,9.22,5.2,5.46,8.27,7.07,1.86,8.9,4.59,5.51
TCTTGTAGAGCAGCAGGTTAAGAAAGCTGGCCAA,-0.000312,-0.0132,-1.04,-0.257,-1.45,0.529,-0.553,1.04,1.29,1.01,1.09,0.666,-0.321,-1.03,-0.986,-0.26,-1.07,-0.139,-0.879,-0.156
TCGAGTATGTTACCAATGGGGCATTCAGCTTTCT,-0.179,-0.268,-0.402,0.416,-0.279,0.256,-0.157,0.416,1.14,0.894,1.25,0.121,-0.168,-0.0708,-0.422,0.0821,-0.273,0.0781,-0.543,-0.0471
TCAAGTTGGTCAAAGGTCACACACTCGAAATGCG,6.18,5.75,3.72,5.56,1.33,6.41,11.2,9.6,10,10.6,3.5,6.22,1.33,1.21,5.18,5.91,1.87,7.41,2.74,5.12
TTACCAAGGTGAAGGGCGTTGATCCCTCTGTAGA,0.622,0.629,-0.192,0.495,-0.575,1.47,0.846,2.19,0.835,1.69,1.73,2.43,-0.0766,-0.0935,0.279,0.365,-0.351,0.762,-0.0384,1.64
TAGACTAGGTCATGCGGGCCAGTATAGTGTCGGC,3.22,2.34,0.304,1.15,0.173,3.96,5.48,4.65,2.34,3.95,5.86,6.59,1.88,2.4,0.793,1.06,-0.131,1.67,-0.228,3.55
ACTCGTTGGTCAGCTGAGGTCACACACAATTCGG,3.88,3.44,2.55,3.61,0.51,3.65,1.26,1.84,0.425,1.25,0.747,2.05,-0.129,0.631,3.13,5.42,1.8,4.47,1.77,3.58
GCTGCTTGGTCAGGTTGGTCAGCTAACGGGTACG,-0.11,-0.383,-0.554,-0.457,-0.187,-0.407,-0.682,-0.648,-0.905,-1.09,-0.165,0.0885,-0.778,-0.893,-0.123,-0.298,-0.597,-0.108,-0.538,0.63
TAGCCTAGGTCAGATCGGGACAGTATACGCTATA,3.31,1.3,-0.0323,1.07,-0.146,1.82,0.86,0.922,0.0788,0.727,0.601,1.73,-0.45,-0.46,0.479,1.74,-0.545,1.11,-0.615,3.11
TCATATAGGTAAAGAGGTGAAAGTCCGTAAGTTA,1.74,1.63,0.378,1.56,-0.0509,3.46,4.38,4.63,4.83,5,4.95,5.26,1.1,0.188,1.78,1.23,0.825,1.76,1,1.65
GATACAGGGTCAGCTAGGGGCCAGAGTATGGAAA,5.14,2.64,-0.494,2.7,-0.084,4.79,3.88,3.46,0.617,1.94,1.75,2.41,-0.163,-0.667,3.15,2.94,-0.0214,4.97,0.262,4.22
